# This is a sample that favours compounds with a hit; in the whole collection about 2.4% have one here.
# D2 PAM-1: D2 dopamine receptor (human) potentiation; P14416; actives 0.34% (n = 340,000); HEK293 T-REx D2, calcium flux, EC20 dopamine potentiation; AID 485347; potentiation, % at 10 µM;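 active = potentiation over 3 SD above the plate norm, cut at about 30% in these data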; also: 0% is about no effect
# Target sequence (P14416 whole entry, looked up): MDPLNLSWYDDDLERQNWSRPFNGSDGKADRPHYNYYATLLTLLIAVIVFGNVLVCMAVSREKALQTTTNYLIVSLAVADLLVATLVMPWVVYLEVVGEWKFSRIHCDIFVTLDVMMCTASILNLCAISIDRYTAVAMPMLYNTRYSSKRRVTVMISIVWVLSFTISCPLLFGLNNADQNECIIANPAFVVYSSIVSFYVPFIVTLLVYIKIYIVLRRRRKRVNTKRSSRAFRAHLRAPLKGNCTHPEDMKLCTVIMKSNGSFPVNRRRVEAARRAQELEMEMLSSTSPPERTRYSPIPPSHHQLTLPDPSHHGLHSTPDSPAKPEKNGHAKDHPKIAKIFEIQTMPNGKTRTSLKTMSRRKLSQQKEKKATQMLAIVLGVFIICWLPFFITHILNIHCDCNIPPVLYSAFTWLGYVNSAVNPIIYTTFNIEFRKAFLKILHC
#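 Tetracycline-induced HEK293 T-REx cells force-coupled to calcium signalling expressed D2; compounds were pin-added after a 10 s baseline, read kinetically 180 s, then an EC20 dopamine challenge followed with a further 180 s calcium read.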
# D2 antagonist: antagonists of human D2 dopamine receptor; P14416; HEK293 TREx D2 cells, calcium flux, dopamine EC80; inhibition, % at 10 µM; actives 2% (n = 340,000); in the data active = inhibition above about 30%; inactive = below that, where a call was filed; also: 0% is about no effect
#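 Compounds are added to dye-loaded, induced HEK293 T-REx cells coupled to calcium release via D2; after a 3 min kinetic read an EC80 dopamine stimulus is given and fluorescence is recorded for 3 more min.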
# D2 ag-1: agonists of human D2 dopamine receptor (beta-arrestin). P14416. DiscoveRx PathHunter D2 beta-arrestin, luminescence, 90 min; 100% = 57 uM dopamine signal. activation, % (test concentration not listed). actives 0.084% (n = 360,000); in the data active = activation above about 40%; inconclusive = between about 15% and that limit
#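 Agonist mode: compounds alone added to overnight-plated D2 PathHunter cells for 90 min at 37 C, with 57 uM final dopamine (EC100) defining full response. Beta-arrestin recruitment detected by chemiluminescent reagent, read after 1 h at ambient temperature.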
# D2 ag-2: D2 dopamine receptor (human) agonism | P14416 | HEK293 T-REx D2 cells, calcium flux agonist mode | activation, % at 2 µM | actives 0.53% (n = 340,000);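 active = activation over 3 SD above normal in the single-dose calcium agonist read, cut at about 30% in these data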; also: 0% is about no effect
#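 Tetracycline-induced HEK293 T-REx cells with force-coupled D2 receptor, plated overnight at 30 C, loaded with no-wash calcium dye. After a 10 s baseline, compound was pin-added and calcium flux read kinetically for 180 s; calcium rises flagged agonists.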
# D2 PAM-2: human D2 receptor positive allosteric modulation; DiscoveRx D2 beta-arrestin cells, luminescence, 90 min; 100% = 57 uM dopamine signal; AID 624464; potentiation, % (concentration not given with the values); actives 0.23% (n = 360,000); in the data active = potentiation above about 50%; inconclusive = mostly about 30% to 49%
#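 PathHunter D2 cells, attached overnight at 37 deg C, received compound in DMSO plus dopamine at EC20 (50 nM final) for 90 min at 37 deg C. Beta-arrestin recruitment was read as luminescence after 1 h with detection reagent at ambient temperature.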
# D3 arrestin ag: activates human D3 dopamine receptor beta-arrestin recruitment; shares compounds with D2 ag-2; DiscoveRx D3 beta-arrestin cells, luminescence, 90 min; actives 4% (n = 2,300); Potency, µM (doses to about 76.9 µM), without a hit: at the highest dose activation, actives largely listed as activators; AID 720506;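 also: potency is read from the fitted curve at half-maximal effect; 100% = dopamine control response; nearly all actives have a fitted effect of over 70% in size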
# D2 ag-3: counter-screen for D3 agonists: human D2 dopamine receptor agonism | shares compounds with D2 ag-2 | DiscoveRx PathHunter D2 beta-arrestin, luminescence, 90 min; response scale: percent relative to full dopamine signal | Potency, µM (top dose mostly 76.9 µM), inactives show at the top dose activation, hits mostly activators | actives 5.9% (n = 2,300) | AID 720507; also: potency is read from the fitted curve at half-maximal effect; % of control where 0% means no effect; nearly all actives have a fitted effect of over 70% in size
# * hit, by the source's call; ? = inconclusive; . = no result given. Unless noted, calls follow the shape of the dose curve; as a rule, active = well fitted activation curve with a large enough effect; inconclusive = small, poorly fitted or top-dose-only effect; inactive = flat fitted curve, though single readings scatter.
SMILES,D2 PAM-1,D2 antagonist,D2 ag-1,D2 ag-2,D2 PAM-2,D3 arrestin ag,D2 ag-3
Cc1c(CC(=O)NCCc2ccccc2F)c(=O)oc2c(C)c3occ(C(C)(C)C)c3cc12,-1.5,.,.,-0.4,.,.,.
COc1cc(CCC(C)NCc2ccccc2)ccc1O (centres undefined),-34.7,74.9*,?,79.3*,-12.4,-3.9%,?
CC1=NN(c2ccccc2)C(c2ccco2)C1 (centres undefined),.,.,-5.9,.,-6.1,.,.
Cc1cc(C)c(/C=C/c2onc(C)c2S(=O)(=O)N2CCC(C(=O)N3CCN(c4ccccc4)CC3)CC2)c(C)c1,-6.6,.,.,0.9,.,.,.
COc1cc(NC(=O)c2cc(-c3cccc(OC)c3)n[nH]2)cc(OC)c1,-16.4,.,.,0.3,.,.,.
CS(=O)(=O)N(CC(=O)N1CCOCC1)c1cccc(Cl)c1,.,.,-2.8,.,-1.7,.,.
COc1ccc(C2OC(=O)CC2C(=O)NCc2ccc(F)cc2)cc1OC (centres undefined),7.2,6.5,3.5,-0.5,-31.9,-6.6%,-6.2%
Cc1ccc(NC(=O)c2cccc(S(C)(=O)=O)c2)cc1,1.7,-2.7,-2.4,1.0,-8.7,.,.
CC(C(=O)Nc1ccc([N+](=O)[O-])cc1)N1CCN(C/C=C/c2ccccc2)CC1 (centres undefined),-29.6,52.7*,3.1,67.0*,-30.4,?,?
O=C(Nc1ccc(N2CCOCC2)cc1)c1ccc(S(=O)(=O)N2CCCCC2)cc1,-10.2,3.6,-1.6,2.5,-14.6,-1.5%,-1.4%
CC(C)Cc1nn2c(=O)cc(COC(=O)c3ccc(NC(=O)C4CCCCC4)cc3)nc2s1,1.3,.,.,.,.,.,.
CN1CC2=Cc3ccccc3OC23Oc2ccccc2C=C3C1,-18.1,64.2*,-7.7,58.6*,-42.2,-19.1%,-8.2%
COc1ccccc1N1CCN(CCCNC(=O)Cn2ncc3c([nH]c4ccccc43)c2=O)CC1,-25.6,90.3*,-4.5,26.9,-34.2,-24.1%,7.0%
CN(C)c1ccc(NC(=O)C(=O)NCCOc2ccccc2)cc1,-11.1,16.1,5.1,33.9*,20.2,?,21.9%
COc1ccc(OCc2cc(C(=O)NC3Cc4ccccc4C3)no2)c(Cl)c1,2.9,.,-0.6,.,5.3,2.1%,0.0%
Cc1ccc(N2CCN(C(=O)C3CCN(c4ncnc5c4nc4n5CCCCC4)CC3)CC2)c(C)c1,-4.8,.,.,-2.0,.,.,.
CCOC(=O)c1ccc(-c2c(-c3ccc(OC)cc3)oc(=O)c3cc(OC)c(OC)cc23)cc1F,.,.,1.0,.,3.4,-2.8%,-0.7%
Cc1cc(=O)[nH]c(SCC(=O)Nc2ccc(F)cc2)c1C#N,-3.8,-3.9,-0.8,1.1,0.3,.,.
O=c1[nH]c(SCc2c(F)cccc2Cl)nc2c1CCCC2,1.9,.,.,1.5,.,.,.
COc1ccc(NC(=O)CN2CCN(c3ccccc3)CC2)cc1,-23.0,50.0*,-1.0,54.1*,-8.2,9.3%,13.8%
CC(=O)c1cccc(NC(=O)c2c(-c3ccccc3)c(-c3ccccc3)nn(C)c2=O)c1,-3.2,.,.,-0.8,.,.,.
COc1ccc(C(=O)Nc2cccc(-c3cn4ccsc4n3)c2)cc1OC,-1.3,.,.,1.2,.,.,.
CC(=O)NC(C)CCc1ccccc1 (centres undefined),8.3,-11.3,0.3,0.5,-3.3,.,.
CCOc1cccc(-c2c(C(=O)N/N=C/c3ccsc3)nnn2-c2nonc2N)c1,25.6,22.8,-0.1,9.1,0.1,2.2%,-2.8%
CCc1cccc(-n2c(=O)c3cccnc3n2CC(=O)NCc2ccc(C)cc2)c1,-3.5,.,.,0.6,.,.,.
CCOc1ccc(/C=N/NC(=O)c2nnn(-c3nonc3N)c2-c2cccs2)cc1,5.5,16.5,3.2,6.9,-3.3,1.4%,-5.2%
O=S(=O)(Nc1ccc(-c2cn3ccccc3n2)cc1)c1ccccc1,5.4,40.0*,5.3,-0.5,-0.6,15.6%,14.8%
COC(=O)c1cccc(NC(=O)CN2CCc3ccccc3C2)c1,5.8,12.5,-1.1,5.3,0.5,?,14.4%

# Bioassay records: PubChem, National Center for Advancing Translational Sciences (NCATS)
